A selection: hits, their analogues and other compounds. The true share with any hit is near 3.6%.
LGR2 inh: inhibitors of bursicon-induced LGR2 CRE-luciferase signal, primary screen, cell-based, HEK293, CRE-luciferase reporter, bursicon stimulation | Drosophila bursicon receptor LGR2 (rickets) | bursicon-stimulated, 4 h | inhibition, % at 9.99 µM | 0.35% of 380,000 active;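 active means drop in luminescence signal, shown as inhibition above about 50% in the replicate tests, limit read from the data, passing the limit was not always enough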;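 further: agonist challenge used bursicon conditioned medium at about half maximal strength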
Mdm2 MdmX PPI: inhibitors of human Mdm2-MdmX association, primary screen, cell-based, luminescence, split luciferase, SaOS-2, uHTS; Protein Mdm4 (Homo sapiens) + E3 ubiquitin-protein ligase Mdm2 (Homo sapiens), …; SaOS-2 split-luciferase Mdm2/MdmX complementation; inhibition, % at 8 µM; 3% of 330,000 active; AID 485346, 2010;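 active means inhibition of at least 50% at 8 µM in the primary screen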
KKLEB tox: cytotoxicity in KKLEB CF airway cells, primary screen, cytotoxicity control for CF NF-kB inhibitor project, cell-based, uHTS, fluorescence assay plates. 0.36% of 360,000 active. activity change (cytotoxicity), % at 5 µM. KKLEB CF airway cells viability, ATPlite luminescence, overnight; stronger effect = lower value; cells stimulated with P. aeruginosa culture filtrate. AID 602141, 2011;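 active means corrected activity change at or below -50% at 5 µM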
CF NFkB block: inhibitors of PAF-induced NF-kB signaling, primary screen, cell-based, GFP fluorescence, uHTS | KKLEB NF-kB-GFP reporter, GFP fluorescence overnight | inhibition, % at 5 µM | 0.86% of 360,000 active | AID 588850, 2011;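 active means at least 50% inhibition at 5 µM, scaled per plate between neutral and stimulator controls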;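 further: PAF is a Pseudomonas aeruginosa culture filtrate used as stimulus; plate controls were PAF-stimulated DMSO wells for no effect and unstimulated DMSO wells for full effect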
Peg3 prom inh: Peg3 promoter-driven luciferase inhibitors, primary screen, cell-based, HeLa, luciferase luminescence; inhibition, % at 20 µM; AID 588405, 2011; 1.7% of 360,000 active; HeLa PEG-Prom luciferase reporter, overnight;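 active means inhibition of at least 50% at 20 µM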
HSP90 refold inh: HSP90 inhibitors, primary screen, cell lysate, luminescence | Rabbit reticulocyte lysate, luciferase refolding luminescence, 3 h | 0.91% of 290,000 active | AID 1789, 2009 | inhibition, % at 5.6 µM;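 active means inhibition above the screen-wide mean plus 3 SD, computed separately per campaign, cut at about 16% in these data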;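 further: 0% = DMSO wells and 100% = 60 µM geldanamycin wells; inhibitors lower the luminescence because luciferase stays unfolded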
Mdm2-MdmX conf: Mdm2-MdmX complex disruptors, retested hits, confirmation, luminescence, single concentration; shares compounds with Mdm2 MdmX PPI; Mdm2-MdmX binding, luminescent assay; inhibition, % at 8 µM; 55% of 10,000 active; in the data active means inhibition above about 40%
Full FLuc ctr: full-length luciferase signal inhibition, confirmation, counter-screen for Mdm2/MdmX interaction inhibitor project, cell-based, single concentration, SaOS-2. SaOS-2 full-length luciferase counterscreen, luminescence. inhibition, % at 8 µM. shares compounds with Mdm2 MdmX PPI. 77% of 6,200 active;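 active means mean inhibition at 8 µM reaching about 37%, which flags the compound as non-specific, limit read from the data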;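 further: p53-null SaOS-2 cells with luciferase driven by a doxycycline-inducible promoter; compound on cells about two nights before reading with doxycycline added after day one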
Active calls of the source: *.

Screening NC(=O)NCCCC(NC(=O)c1ccc(C#CC2(O)CCCCC2)cc1)C(=O)O (stereo not drawn) returned LGR2 inh 2.0, Mdm2 MdmX PPI 61.3*, KKLEB tox 14.9, CF NFkB block -6.0, Peg3 prom inh 8.9, HSP90 refold inh 4.3 and Mdm2-MdmX conf 5.7.
Screening CC(C)(C)c1cc(Cl)c(O)c(NC(=S)NC(=O)c2cccnc2)c1 returned LGR2 inh 17.4, Mdm2 MdmX PPI 57.3*, KKLEB tox -11.9, CF NFkB block 0.6, Peg3 prom inh 28.6, HSP90 refold inh 0.3, Mdm2-MdmX conf 52.6* and Full FLuc ctr 35.2.
Screening COc1ccc(NC(=O)N(C)C[C@@H]2Oc3ccc(NS(=O)(=O)c4cn(C)cn4)cc3CC(=O)N([C@H](C)CO)C[C@@H]2C)cc1 returned LGR2 inh -8.0.
O=C(C[C@H]1C=C[C@H](NC(=O)CN2CCOCC2)[C@H](CO)O1)NCCc1ccncc1 was read as LGR2 inh 4.6.
For C[C@@H]1CCCCO[C@H](CN(C)C(=O)NC2CCCCC2)[C@H](C)CN([C@@H](C)CO)C(=O)c2cc(NS(=O)(=O)c3ccc(Cl)cc3)ccc2O1 the results were LGR2 inh 29.5.
For CN1CCN(C(c2cccc(Cl)c2)c2ccccc2Cl)CC1 (stereo not drawn) the results were LGR2 inh 1.3, Mdm2 MdmX PPI 54.6*, KKLEB tox -19.8, CF NFkB block 20.8, Peg3 prom inh 5.3, HSP90 refold inh 3.0, Mdm2-MdmX conf 44.4* and Full FLuc ctr 64.8*.
O=C(N/N=C/c1ccccn1)c1cc(-c2ccccc2)nc2ccccc12 was read as LGR2 inh -0.5, Mdm2 MdmX PPI 71.5*, KKLEB tox -5.8, CF NFkB block 3.3, Peg3 prom inh 65.5*, HSP90 refold inh 5.0 and Mdm2-MdmX conf 2.8.
Screening Cc1ccc2c(c1)c1c(n2CC(O)Cn2c(C)nc3ccccc32)/C(=N\O)CCC1 (stereo not drawn) returned Mdm2 MdmX PPI 59.5*, KKLEB tox -5.5, CF NFkB block 6.5, Peg3 prom inh 23.4, HSP90 refold inh 4.0 and Mdm2-MdmX conf 6.0.
C[C@@H]1CCCCO[C@@H](CN(C)S(=O)(=O)c2ccccc2)[C@H](C)CN([C@@H](C)CO)C(=O)c2cc(NC(=O)CCCN(C)C)ccc2O1 was read as LGR2 inh -5.9.
`CCOC(=O)c1c(NC(=O)COc2ccccc2OCC)sc2c1CC(C)(C)NC2(C)C` gave Mdm2 MdmX PPI 96.5*, KKLEB tox -2.8, CF NFkB block -19.1, Peg3 prom inh 106.5*, Mdm2-MdmX conf 34.4 and Full FLuc ctr 89.8*.
COC(=O)c1cc2c(c3c4cc(C)ccc4n(S(=O)(=O)c4ccc(C)cc4)c13)C(=O)N(Cc1ccccc1)C2 was read as LGR2 inh -5.6.
`CO[C@H]1CN(C)C(=O)c2cc(NC(=O)c3cccc(Oc4ccccc4)c3)ccc2OC[C@H](C)NC[C@H]1C` gave LGR2 inh 3.5.
